From PubChem BioAssay (NCI) come the findings set out here.

The structures appear in SMILES notation. This is part of a sample that, as a whole, favours compounds with a hit. Of some 83,000 tested, about 20% had one in any assay.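 Each cell line was grown in a 96-well plate and treated with one concentration of compound for 48 hours. Values below 10 were considered active.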 Unmarked numbers belong to inactive results. Active and inactive are the calls of the source.

Some test systems named below: SR leukemia; OVCAR-8 ovarian; OVCAR-5 ovarian; OVCAR-4 ovarian; SK-OV-3 ovarian; IGROV1 ovarian; OVCAR-3 ovarian; HS 578T breast; NCI/ADR-RES ovarian; T-47D breast; MDA-MB-435 melanoma; SW-620 colon; HCT-116 colon; HCC-2998 colon; KM12 colon; BT-549 breast; MCF7 breast; RPMI-8226 leukemia.
What all share (assay): NCI-60 one-dose screen, 48 h (100 = growth as untreated, 0 = no growth, -100 = all killed)
Settings in all cases: 10 µM unless noted

On to `C=C(C)[C@@H]1CC[C@]2(COP(=O)(OCC)OCC)CC[C@]3(C)[C@H](CC[C@@H]4[C@@]5(C)CCCNC(C)(C)[C@@H]5CC[C@]43C)[C@@H]12`, for which the growth in the assay with SR leukemia was -51.4% (active); with OVCAR-8 ovarian it was 55.4%; in the assay with OVCAR-5 ovarian, 58.6%; with OVCAR-4 ovarian, 23.5%; in the assay with SK-OV-3 ovarian, 103%; in the assay with IGROV1 ovarian, 6.74% (active). In addition, the growth in the assay on OVCAR-3 ovarian is 54%; in the assay with HS 578T breast, 52.9%; in the assay on NCI/ADR-RES ovarian, 27.6%; in the assay with T-47D breast, 59.1%; in the assay on MDA-MB-435 melanoma, 36.5%; in the assay with SW-620 colon, 15.3%. Further, the growth is -68.8% (active) in the assay with HCT-116 colon, -27.4% (active) in the assay with HCC-2998 colon and 55.7% in the assay with KM12 colon.

On to `COc1cc(/C=C2\C(=O)Nc3ccccc32)ccc1OCc1ccc(F)cc1`, for which the growth with SR leukemia was 90.1%; with OVCAR-8 ovarian, 102%; with OVCAR-5 ovarian, 107%; with OVCAR-4 ovarian, 103%; in the assay on SK-OV-3 ovarian, 114%; with IGROV1 ovarian, 101%. The growth is 117% with OVCAR-3 ovarian; 115% with HS 578T breast; 102% in the assay on NCI/ADR-RES ovarian; 107% with T-47D breast; 116% with BT-549 breast; 103% with MDA-MB-435 melanoma. The growth was 106% in the assay with SW-620 colon; 87.8% in the assay on MCF7 breast; 107% with HCT-116 colon; 119% with HCC-2998 colon; 101% in the assay on KM12 colon.

For the compound `C=CCn1c(SCC(=O)Nc2ccc(C(=O)/C=C/c3cccc([N+](=O)[O-])c3)cc2)nnc1-c1c[nH]c2ccccc12`, the growth in the assay on RPMI-8226 leukemia was 11.9%; in the assay with OVCAR-8 ovarian, 90.4%; in the assay on OVCAR-5 ovarian it was 96.8%; in the assay on OVCAR-4 ovarian, 74.9%; in the assay with SK-OV-3 ovarian, 106%; in the assay on IGROV1 ovarian, 82.7%. The growth is 99.8% in the assay on OVCAR-3 ovarian; 102% in the assay with HS 578T breast; 101% in the assay with NCI/ADR-RES ovarian; 59.8% in the assay with T-47D breast; 117% in the assay with BT-549 breast; 98.4% in the assay on MDA-MB-435 melanoma. Further, the growth in the assay on SW-620 colon is 98.7%; in the assay with MCF7 breast it was 25.4%; with HCT-116 colon it was -32.6% (active); with HCC-2998 colon, 86%; with KM12 colon, 93.4%.
